Consider 13 compounds from PubChem BioAssay (NCATS).

The nature of experiment [1]: ZIKV-mCherry secondary qHTS for Zika virus inhibitors (AID 1347158). Further: top concentration of the series differs between compounds. The gist of the method:
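Vero cells (5,000/well) were given compound, then infected with ZIKV-mCherry at MOI 1 for 48–72 h at 37 °C. After PFA fixation and Hoechst staining, imaging gave percent mCherry-positive cells. The positivity threshold was RFU above 450, 3 SD over negative controls.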
For orientation: qHTS replaces the single test concentration by a dilution series.

A short description of experiment [2]: HEK293 18hr Apoptosis Induction qHTS against the NCATS CANVASS Library (AID 1347357). The gist of the method:
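Cells seeded at 500/well in DMEM + 10% FBS. Compounds pinned, 11 concentrations. 18 h, 37 degrees C/5% CO2. Caspase-Glo 3/7 added, 15 min RT dark, luminescence read.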

A short description of experiment [3]: HEK293 12hr Apoptosis Induction qHTS against the NCATS CANVASS Library (AID 1347361). The gist of the method: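 Cells are seeded, dosed with an 11-point compound series and incubated 12 hours. Caspase-3/7 activity is detected by luminescent DEVD-substrate reagent after 15 minutes at room temperature.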
Experiment [4] can be described thus: SDT Cancer Cell Toxicity qHTS against the NCATS CANVASS Library (AID 1347365). Further: nearly all actives have a fitted effect of over 60% in size. The gist of the method: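 SDT dog glioma cells (500/well) exposed to an 11-point compound series for 72 hr at 37C, 5% CO2. Cytotoxicity read as ATP content by CellTiterGlo luminescence; bortezomib titration as control.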
The nature of experiment [5]: KB-3-1 Cancer Cell Toxicity qHTS against the NCATS CANVASS Library (AID 1347366). Further: nearly all actives have a fitted effect of over 75% in size. The gist of the method: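 Luminescence from CellTiter-Glo (10 min, room temperature) measured KB-3-1 viability after 72 hr compound exposure at 37C. Cells were seeded at 500/well and tested in an 11-point series.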
Experiment [6] is described as follows: qHTS for H2AX Agonists against the NCATS CANVASS Library (AID 1347378).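 Further: phospho-H2AX S139 level in CHO-K1 lysates by TR-FRET emission ratio.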 The gist of the method: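 CHO-K1, 1000 cells/well, o/n 37C; cpd several conc, 3 hr 37C, 0.76% DMSO; lyse 30 min RT; cryptate anti-pH2AX(S139) + d2 anti-H2AX, 24 hr RT; HTRF 665/620.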
The nature of experiment [7]: Inflammasome Signaling qHTS Counterscreen: IL-1-beta AlphaLISA counterscreen against the NCATS CANVASS Library (AID 1347381).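 Further: cell-free check with purified IL-1β in medium and no THP-1 cells; series mostly up to about 57 µM.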 The gist of the method:
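Cell-free interference check: compounds added to medium spiked with 4 pg purified IL-1β. Anti-IL-1β acceptor beads (6 ug/mL) with 0.6 nM biotinylated antibody added for 1 h at RT, then streptavidin donor beads (24 ug/mL) for 30 min in the dark. AlphaLISA read at 680/615 nm.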

The nature of experiment [8]: Secretion counterscreen for inhibitors of the SERCaMP assay screened against the NCATS CANVASS Library (AID 1347390).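 Further: light from luciferase secreted into medium read as a measure of general secretion; series mostly up to about 77 µM.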 The gist of the method: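 SH-SY5Y-GLuc STOP cells; 4 h attach; cpds 0.001 - 77 uM (qHTS, 11 pts), 20 h 37C/5% CO2; coelenterazine in glow buffer; luminescence, 5 s exposure.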
Experiment [9] is described as follows: qHTS for activators of Nrf2/ARE signaling pathway screened against the NCATS CANVASS Library (AID 1347391). Further: nearly all actives have a fitted effect of over 60% in size. Further: potency means the concentration at half of the fitted maximal effect. The gist of the method: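 ARE-bla HepG2 beta-lactamase reporter cells exposed to compounds for 16 h at 37C; CCF4 substrate 2 h, fluorescence at ex 405 nm, em 460/530 nm. Viability by CellTiter-Glo luminescence.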
The nature of experiment [10]: Redox Reaction Profiling qHTS: Assay Interference Panel against the NCATS CANVASS Library (AID 1347401). The gist of the method:
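Compounds in 11-point series incubated with 5 uM resazurin and 200 uM DTT in 50 mM HEPES pH 7.3, 50 mM NaCl. Resorufin fluorescence (Ex 525/Em 598) read before and after 15 min in the dark.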

Experiment [11] is described as follows: G06 Cancer Cell Toxicity qHTS against the NCATS CANVASS Library (AID 1347368). Further: nearly all actives have a fitted effect of over 60% in size. The gist of the method:
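G06 dog glioma cells, 500 per well, exposed 72 hr at 37C, 5% CO2 to compounds in an 11-point series. Cytotoxicity read as ATP content by CellTiterGlo luminescence.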

Experiment [12] is described as follows: qHTS for inhibitors of ER calcium dysfunction: SERCaMP assay screened against the NCATS CANVASS Library (AID 1347393).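 Further: series mostly up to about 77 µM; lower secreted reporter signal means inhibitor of ER calcium depletion; nearly all actives have a fitted effect of over 40% in size.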 The gist of the method:
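SH-SY5Y GLuc-SERCaMP, 1000 cells/well, 4 h attach; cpd 16 h, 37C/5% CO2; thapsigargin (added as 6x 600 nM) 4 h; coelenterazine; luminescence. Reduced reporter release = ER Ca stabilization.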

Experiment [13] deals with Cytochrome P450 3A4 (Homo sapiens) (UniProt P08684). Nature of the experiment: qHTS Assay for Inhibitors and Substrates of Cytochrome P450 3A4 (AID 884). Further: series mostly up to about 57 µM; nearly all actives have a fitted effect of over 50% in size. The gist of the method: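 20 nM human CYP3A4 with 25 uM Luciferin-PPXE (at KM) in 200 mM KPO4, preincubated 10 min with compound; NADPH regeneration started a 60 min RT reaction. Luciferin detected by luminescence, normalized to 57 uM ketoconazole as full inhibition.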

Experiment [14] deals with Ubiquitin carboxyl-terminal hydrolase 1 (Homo sapiens) (UniProt O94782). Nature of the experiment: Inhibitors of USP1/UAF1: Pilot qHTS (AID 504865). Further: potency means the concentration at half of the fitted maximal effect; nearly all actives have a fitted effect of over 35% in size. The gist of the method: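 In 50mM HEPES pH 7.8 containing 0.5mM EDTA, 1mM TCEP, 0.1 mg/ml BSA and 0.01% Tween-20, 1nM USP1/UAF1 is exposed to compound for 15 min, then Ub-Rho (150nM final) is added and fluorescence is read over time.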

A short description of experiment [15]: qHTS for Hypoxia signaling pathway (HIF-1) antagonists against the NCATS CANVASS Library (AID 1347374).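 Further: HRE-bla ME-180 cells stimulated with cobalt chloride to stabilize HIF-1alpha; series mostly up to about 38 µM; nearly all actives have a fitted effect of over 60% in size.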 The gist of the method:
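HRE-bla ME-180 cells in medium with 0.5% dialyzed FBS received compounds (11-point series) plus CoCl2 (60 uM addition stock) for 17 hrs at 37C. Beta-lactamase activity read with CCF4 (405 nm ex, 460/530 nm em); CellTiter-Glo viability measured in same wells.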

A short description of experiment [16]: qHTS for Antimalaria activity screened against the NCATS CANVASS Library (AID 1347380).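 Further: Plasmodium falciparum strain Dd2 asexual parasites grown in red blood cells; series mostly up to about 29 µM; nearly all actives have a fitted effect of over 40% in size.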 The gist of the method: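 Red blood cells infected with P. falciparum Dd2 (2.5% hematocrit final, 0.3% parasitemia) were exposed to compounds in an 11-point qHTS series for 72 hr at 37C under 5% O2 and 5% CO2. Lysis buffer with SYBR Green was then added for 18 hr, and fluorescence was read at 485/535 nm.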

Structures are written as SMILES. Values without a mark were called inactive. Records with an inconclusive call do not appear. Activity calls are given as the source filed them. The call rests on the fitted dose curve; in most records, active means well fitted curve in the direction sought with a large enough effect; inconclusive means small, poorly fitted or top-dose-only effect, or another doubt; inactive means no such curve, though single readings can be large; an effect the other way counts as inactive or inconclusive.

Chain of Ubiquitin carboxyl-terminal hydrolase 1 (Homo sapiens) (O94782 whole entry, looked up): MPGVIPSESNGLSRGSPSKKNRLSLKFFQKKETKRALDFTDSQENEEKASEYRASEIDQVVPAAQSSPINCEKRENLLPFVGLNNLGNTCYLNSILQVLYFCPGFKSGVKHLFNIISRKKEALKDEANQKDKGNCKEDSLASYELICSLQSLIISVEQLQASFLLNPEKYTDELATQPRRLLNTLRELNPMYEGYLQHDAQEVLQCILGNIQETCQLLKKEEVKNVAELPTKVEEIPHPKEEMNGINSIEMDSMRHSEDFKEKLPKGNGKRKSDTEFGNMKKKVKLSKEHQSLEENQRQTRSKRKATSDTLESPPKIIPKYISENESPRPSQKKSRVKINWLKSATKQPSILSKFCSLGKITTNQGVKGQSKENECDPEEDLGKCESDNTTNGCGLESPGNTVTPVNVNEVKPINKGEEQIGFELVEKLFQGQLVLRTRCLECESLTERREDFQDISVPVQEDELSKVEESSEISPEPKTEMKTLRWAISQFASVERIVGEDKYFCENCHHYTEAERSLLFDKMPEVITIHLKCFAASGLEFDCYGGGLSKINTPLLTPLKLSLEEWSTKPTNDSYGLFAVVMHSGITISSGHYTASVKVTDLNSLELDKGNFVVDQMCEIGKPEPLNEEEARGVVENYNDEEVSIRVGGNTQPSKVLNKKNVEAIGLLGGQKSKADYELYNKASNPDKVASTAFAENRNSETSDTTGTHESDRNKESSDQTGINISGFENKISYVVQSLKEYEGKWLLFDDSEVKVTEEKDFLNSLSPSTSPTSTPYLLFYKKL
Chain of Cytochrome P450 3A4 (Homo sapiens) (P08684 whole entry, looked up): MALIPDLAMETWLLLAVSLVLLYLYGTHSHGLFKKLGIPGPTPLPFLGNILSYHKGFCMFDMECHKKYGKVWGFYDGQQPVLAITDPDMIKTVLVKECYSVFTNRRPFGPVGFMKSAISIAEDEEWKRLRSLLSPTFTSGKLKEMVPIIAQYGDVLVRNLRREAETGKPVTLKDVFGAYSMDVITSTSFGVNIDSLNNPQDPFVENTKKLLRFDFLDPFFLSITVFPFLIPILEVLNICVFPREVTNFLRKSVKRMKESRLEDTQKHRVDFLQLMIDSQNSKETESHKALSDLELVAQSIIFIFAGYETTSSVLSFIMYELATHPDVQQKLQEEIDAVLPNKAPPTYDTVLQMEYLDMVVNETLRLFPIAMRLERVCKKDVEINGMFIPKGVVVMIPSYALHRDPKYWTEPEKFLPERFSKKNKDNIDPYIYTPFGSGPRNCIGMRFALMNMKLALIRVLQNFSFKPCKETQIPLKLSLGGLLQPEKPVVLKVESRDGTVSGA

For `Cc1ccc(Nc2nnc(-c3ccc(C)c(S(=O)(=O)NCc4nc5ccccc5[nH]4)c3)c3ccccc23)cc1`, the Potency result in experiment [1] was “inactive”.

Consider `O=C1c2c(O)cc(O)cc2O[C@@H](c2ccc(O)cc2)[C@@H]1c1c(O)cc(O)c2c(=O)cc(-c3ccc(O)c(O)c3)oc12`, for which the Potency result in [2], in experiment [3], in experiment [4], in [5], in [6] and in experiment [8] was “inactive” each time. The Potency result in experiment [9] and in experiment [10] was “inactive” each time. In addition, in experiment [7], the compound was called inactive.

On to `C=C1c2c(Cl)ccc(O)c2C(O)=C2C(=O)[C@]3(O)C(O)=C(C(N)=O)C(=O)[C@@H](N(C)C)[C@@H]3[C@@H](O)C12` (stereo partly specified), for which the Potency result in experiment [1] was “inactive”.

Consider `O=C(O)[C@@]12CO[C@@]3(O)C4CCN(CC[C@H]31)[C@H]4c1c2[nH]c2ccccc12`, for which the Potency entry in experiment [3], in experiment [4], in experiment [5], in [11], in experiment [6] and in [9] was “inactive” throughout. For the same compound, the Potency entry in [12] and in experiment [10] was “inactive” in each case. Moreover, the result in experiment [7] was inactive.

As for `O=C(Nc1ccc(C(=O)OCc2cc(=O)n3nc(C4CC4)sc3n2)cc1)c1cccc(Cl)c1`, the Potency entry in experiment [1] is “inactive”.

As for `CN(C)c1cc(CNCC(C)(C)C)c(O)c2c1C[C@H]1C[C@H]3[C@H](N(C)C)C(=O)C(C(N)=O)=C(O)[C@@]3(O)C(=O)C1=C2O`, the Potency result in experiment [1] is “inactive”.

With `O=C(OC1Cc2c(O)cc(O)cc2OC1c1cc(O)c(O)c(O)c1-c1c(C2Oc3cc(O)cc(O)c3CC2OC(=O)c2cc(O)c(O)c(O)c2)cc(O)c(O)c1O)c1cc(O)c(O)c(O)c1` (stereo unspecified), the Potency result in experiment [13] and in experiment [1] was “inactive” throughout. For the same compound, in experiment [14], the Potency was 50.1 µM (active).

For `C1=C2CCCN[C@@H]2[C@@H]2CCN3CCCC[C@@H]3[C@H](C1)C2`, the Potency result in experiment [2], in experiment [4], in experiment [5], in experiment [11], in experiment [15] and in [6] was “inactive” each time. In addition, the Potency entry in experiment [8], in experiment [9], in [12] and in [10] was “inactive” each time. In [7], the compound was classed as inactive.

In the case of `C[C@@H]1C(=O)[C@]23CC[C@H]1C[C@]21O[C@H]2C(C)(C)C=CC(=O)[C@@]23COC1=O`, the Potency entry in experiment [2], in [3], in experiment [4], in experiment [5], in experiment [11] and in experiment [6] was “inactive” in each case. In addition, the Potency result in experiment [10] was “inactive”.

Regarding `CC1(C)CCC[C@]2(C)[C@@H]1CC[C@@]13C[C@@H](CC[C@H]12)C(C)(O)C3` (stereo partly specified), the Potency entry in experiment [2], in experiment [4], in [5], in experiment [11], in experiment [6] and in experiment [16] was “inactive” in each case. Further, the Potency result in experiment [9], in experiment [12] and in [10] was “inactive” in each case. Moreover, the outcome in [7] was inactive.

Turning to `C[C@H]1C[C@@H]([C@@H]2CC[C@]34O[C@H](CC[C@@]35C[C@H](C)C(=O)O5)CN24)OC1=O`, the Potency entry in experiment [3], in experiment [4], in experiment [5], in experiment [11], in experiment [15] and in [6] was “inactive” throughout. Also, the Potency result in experiment [16], in experiment [9] and in experiment [10] was “inactive” throughout. In experiment [7], the call was inactive.

Consider `C[C@@H](CCC[C@]1(C)C(=O)C=C[C@]23C[C@H]4C[C@H](O[C@@]4(C)C2)C31)C(=O)N[C@@H](CO)C(=O)O` (stereo partly specified), for which the Potency result in [2], in experiment [3], in [4], in [5], in [11] and in experiment [15] was “inactive” in each case. In addition, the Potency entry in experiment [6], in [8], in experiment [12] and in experiment [10] was “inactive” each time. Further, the result in experiment [7] was inactive.

Turning to `C/C1=C\CC(=O)/C=C/C=C\c2csc(n2)[C@@H](C)NC(=O)C[C@@](S)([C@@H](C)C(=O)O)CC1`, the Potency entry in experiment [2], in experiment [3], in [4], in experiment [11], in experiment [16] and in experiment [8] was “inactive” throughout. The Potency in [9] was 18.6 µM (active).
